HT1080 IDH1KD tx: kills HT-1080 cells with IDH1 knockdown; Potency, µM (titrated, usually from 46.1 µM), without a hit: top-dose activity, negative = toxicity, most hits filed as cytotoxic; HT-1080 IDH1 knockdown viability, ATP luminescence, 48 h; hit rate 2% among 360,000; AID 686971;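 note: 0% = DMSO wells and -100% = cell-free medium wells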
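Assay cells: HT-1080 with IDH1 knockdown, 750 per well, RPMI/5% FBS. Exposure: 48 h at 37 °C following 2 h pre-incubation. Read: CellTiter-Glo luminescence; fitted concentration-response, curve class assigned.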
HT1080NT lethal: kills 2HG-producing HT-1080-NT fibrosarcoma cells. Potency, µM (titrated, usually from 46.1 µM), for inactives: at the top dose activity, negative = less viability, most hits filed as cytotoxic. hit rate 1.6% among 360,000. HT-1080-NT fibrosarcoma viability, CellTiter-Glo ATP luminescence, 48 h;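 note: NT is the 2HG producing partner of a matched IDH1 knockdown line; 0% = DMSO-treated cells and -100% = media-only wells without cells; nearly all actives have a fitted effect of over 55% in size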
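Fibrosarcoma NT cells, 750 per well in 5% FBS RPMI, were exposed to compound for 48 hours. Viability: CellTiter-Glo luminescence.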
KB-3-1 cytotox: kills parental KB-3-1 adenocarcinoma cells; KB-3-1 viability, CellTiter-Glo ATP luminescence, 72 h; Potency, µM (top dose mostly 46.1 µM), hits mostly cytotoxic; hit rate 1.4% among 400,000; AID 1347075; note: nearly all actives have a fitted effect of over 60% in size
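Screening of KB-3-1 cells (DMEM, 10% FBS, phenol-red free) ran from lowest to highest compound concentration; after 72 h at 37 °C viability was read luminescently and curves fitted.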
KB-V1 MDR tox: kills drug-selected multidrug resistant KB-V1 cells. KB-V1 MDR cells viability, CellTiter-Glo, 72 h. Potency, µM (highest dose often 46.1 µM), hits mostly cytotoxic. hit rate 3.4% among 400,000; note: nearly all actives have a fitted effect of over 60% in size
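Cytotoxicity via CellTiter-Glo luminescence after 72 h compound exposure at 37 degrees C. Cells: drug-selected KB-V1 line, DMEM phenol-red free plus 10% FBS. Compounds tested at multiple concentrations; normalized data fitted to concentration-effect curves.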
TDP1 cell noCPT: qHTS for Inhibitors of human tyrosyl-DNA phosphodiesterase 1 (TDP1): qHTS in cells in absence of CPT | hit rate 15% among 420,000 | Potency, µM (highest dose often 46.2 µM), for the others: at the highest dose activity change, negative = growth inhibition, most hits filed as inhibitors | DT40 Tdp1-/- hTDP1 cells, no CPT, ATP luminescence, 48 h | AID 686978, 2013; note: nearly all actives have a fitted effect of over 55% in size
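Stably hTDP1-transfected Tdp1-null chicken DT40 cells were treated with library compounds minus camptothecin and grown for at least 48 hr at 37 °C, after which cellular ATP was quantified by luminescence.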
DT40 TDP1 CPT: DT40-hTDP1 cell growth loss with CPT; chicken DT40 Tdp1-/-;hTDP1 cells + 20 nM CPT, ATP luminescence, 48 h; Potency, µM (highest dose often 46.2 µM), for the others: at the highest dose activity change, negative = growth inhibition, most hits filed as inhibitors; hit rate 12% among 420,000; AID 686979; note: nearly all actives have a fitted effect of over 55% in size
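Cell growth measured by CellTiter-Glo luminescence after a minimum 48 h, 37 C compound exposure with 20 nM CPT in Tdp1-knockout DT40 cells stably expressing hTDP1, seeded 400/well; qHTS titration format.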
The depositor's hits bear a star; i = inactive; ? = inconclusive; / = not tested or not shown; ! = not active in a repeat; [ ] = remark or other dose. Shown are actives, neighbours in structure and some others; about 19% of the full set was active somewhere. Calls come from the whole dose curve; as a rule, active = well fitted curve in the direction sought with a large enough effect; inconclusive = small, poorly fitted or top-dose-only effect, or another doubt; inactive = no such curve, though single readings can be large; an effect the other way counts as inactive or inconclusive. Unless noted, % is set by controls: 0 for no effect and ±100 for the full control effect; potency is the fitted concentration of half-maximal effect.

SMILES	HT1080 IDH1KD tx	HT1080NT lethal	KB-3-1 cytotox	KB-V1 MDR tox	TDP1 cell noCPT	DT40 TDP1 CPT
Oc1cc(Cl)ccc1Oc1ccc(Cl)cc1Cl	-28.3%	?	i	i	23.1µM*	7.7µM*
C[C@]12CC[C@H](O)CC1=CCC1C2CC[C@]2(C)C(=O)[C@H](Br)CC12 (stereo partly specified)	-12.3%	3.7%	i	?	?	?
COc1ccc(CCNCc2ccc(F)cc2)cc1OC	-8.4%	-2.3%	i	i	-9.1%	-19.1%
CCC1(CC)C(=O)NC(=NCCc2c[nH]c3ccccc23)NC1=O	-0.1%	5.6%	i	i	9.3%	-1.3%
CC[C@@]1(O)C(=O)OCc2c1cc1n(c2=O)Cc2cc3c(NC(=O)CN)cccc3nc2-1	1.84µM*	2.31µM*	i	i	0.411µM*	0.231µM*
CNC(=O)OCC[N+](C)(C)C	/	/	/	/	-19.3%	5.1%
COCCCN1Cc2ccccc2C1=N	11.7%	0.0%	i	i	-4.7%	-2.8%
CCCCC[C@@H]1CCCCC[C@@H](O)C[C@@H](O)[C@@H](O)/C=C/C(=O)O1	5.2%	-0.4%	i	i	-34.1%	?
Cc1ccc(S(=O)(=O)N(C)C[C@H]2Oc3cc(Br)ccc3S(=O)(=O)N([C@H](C)CO)C[C@H]2C)cc1	-4.8%	-19.7%	?	?	29.1µM*	?
Cc1ccc(CN2C3CCCC2CC(NC(=O)Nc2cccc(F)c2)C3)cc1 (stereo unspecified)	-20.0%	?	?	i	14.6µM*	?
CC(=O)C1C(N2CC2)CC2C3CC=C4CC(O)CCC4(C)C3CCC21C (stereo unspecified)	-6.0%	-24.8%	?	?	5.8µM*	1.84µM*
C[C@]12CCC3C(CC[C@@H]4C[C@H](O)CC[C@]34C)C1CCC2=O (stereo partly specified)	4.9%	9.4%	i	i	?	?
CC(C)CCCC(C)C1CCC2C3CC(O)[C@@]4(O)CC(O)CC[C@@]4(C)C3CC[C@@]12C (stereo partly specified)	/	/	/	/	18.4µM*	?
O=C(N/N=C/c1ccccc1OC(=O)N1CCOCC1)c1cccs1	?	-15.2%	i	i	4.61µM*	4.11µM*
Cc1ccccc1NC(=O)N1Cc2ccccc2-n2nncc2C1	1.4%	-3.6%	i	i	-17.4%	-7.7%
O=C(O)c1cc(O)c(O)c(O)c1	/	/	/	/	0.92µM*	0.581µM*
CC1(C)C(O)CC(O)[C@]2(C)C1CC(=O)[C@]1(C)C2CC[C@@]2(C)C(c3ccoc3)OC(=O)C3OC321 (stereo partly specified)	/	/	/	/	-7.6%	?
C[C@@H]1CCCCO[C@H](CN(C)Cc2ccccc2)[C@@H](C)CN([C@H](C)CO)C(=O)c2cc(NC(=O)c3ccccc3)ccc2O1	-4.7%	-2.8%	i	i	18.4µM*	?
C[C@@]12CCC3C(CCC4=CC(=O)CC[C@]43C)C1CCC2O (stereo partly specified)	/	/	/	/	16.4µM*	?
Clc1cc(I)cc(Cl)c1NC1=NCCN1	1.1%	29.5%	i	i	-4.7%	-4.0%
Cn1c(=O)n(C)c2cc(CNCCc3ccccc3F)ccc21	/	/	i	i	?	?
O=C(CNC(=O)OCc1ccccc1)Nc1ccc(Br)cc1C(=O)c1ccccc1	?	?	?	10.3µM*	?	?
COc1cc(CNC(=O)CCCC/C=C/C(C)C)ccc1O	-14.0%	-12.1%	i	i	8.91µM*!	11.2µM*!
COC(=O)C12OCC34C(CC5C(C)=C(O)C(=O)CC5(C)C3C(O)C1O)OC(=O)C(OC(=O)/C=C(\C)C(C)C)C24 (stereo unspecified)	0.0259µM*	?	0.184µM*	3.26µM*	0.058µM*	0.0411µM*
CCOC(=O)c1cccc(C2=C(CNC(=O)c3ccc([N+](=O)[O-])cc3)[C@H]3CC[C@@H](C2)N3Cc2ccccc2)c1	?	?	i	?	?	?
SMILES	HT1080 IDH1KD tx	HT1080NT lethal	KB-3-1 cytotox	KB-V1 MDR tox	TDP1 cell noCPT	DT40 TDP1 CPT
COc1ccc(CCN(C)Cc2c(F)cccc2F)cc1OC	-19.7%	12.7%	i	11.6µM*	-23.7%	-4.6%
O=C(Nc1ccc(Cl)cc1)Nc1ccc(Cl)c(C(F)(F)F)c1	/	/	/	/	3.35µM*	4.73µM*
COc1c2c(cc3c1OCO3)CCN(C)C2	-7.5%	?	i	i	?	-5.5%
COc1ccc(CC(C)NCCC(c2ccccc2)c2ccccc2)cc1 (stereo unspecified)	-27.3%	-27.5%	i	?	16.4µM*	13µM*
Cn1c(O)c(Cc2ccc(OCc3ccccc3)cc2)c(=O)n(C)c1=O	-1.3%	-2.7%	i	i	-23.4%	-18.2%
C[C@@H](N)C(=O)c1ccccc1	/	/	/	/	-19.7%[92.5 µM]	-26.7%[92.5 µM]
CCCCC[C@@H]1CCCCC[C@@H](O)C[C@@H](O)[C@H](O)/C=C/C(=O)O1	0.0%	-21.7%	i	i	?	-25.1%
COc1cc(C(=O)Nc2ccc(Br)cc2C(=O)c2ccccc2Cl)cc(OC)c1OC	-7.6%	1.1%	i	?	23.1µM*	?
COc1ccccc1OCCCn1cc(C(=O)C2CC2)c2ccccc21	-21.4%	-19.3%	?	?	?	?
c1ccc(NC2=NCCS2)cc1	-0.6%	0.6%	i	i	-1.3%	2.5%
COc1ccc(C(=O)c2nc3ccccc3n2C(C)C)cc1	0.2%	3.2%	i	i	4.4%	-23.6%
C=C(C=O)CC1CC(O)[C@]2(C)OC3CC4OC5C[C@]6(C)O[C@]7(C)CCC8OC9C[C@]%10(C)OC%11C(C)=CC(=O)OC%11CC%10OC9C[C@@H](C)C8OC7CC6O[C@]5(C)CC5OC5C4OC3CC2O1 (stereo partly specified)	/	?	11.6µM*	i	0.366µM*	0.411µM*
O=C(O)CCCO	/	/	/	/	-22.4%[92.5 µM]	16.1%[92.5 µM]
CC(C)C[C@H]1C(=O)N2CCCC2[C@]2(O)O[C@](NC(=O)[C@@H]3C=C4c5cccc6[nH]cc(c56)CC4N(C)C3)(C(C)C)C(=O)N12 (stereo partly specified)	-22.5%	-24.5%	i	i	16.4µM*	?
Cc1cc(C)c(C)c(/C=C(/C#N)C(N)=S)c1C	?	?	i	i	-5.2%	2.8%
CC1Cc2ccccc2CN1 (stereo unspecified)	/	/	i	i	5.1%	-4.7%
